High-throughput results: PubChem, Broad Institute
EWS-Fli block: blocks EWS/Fli oncoprotein-driven transcription | A673 NR0B1-luciferase reporter, viability-normalised | inhibition, % at 12.6 µM | actives 0.67% (n = 350,000) | AID 651661;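 active = mean inhibition of at least 50% after viability correction, with every replicate also passing that limit; inconclusive = mean reaches 50% but only one of two replicates passes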;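 also: firefly luciferase signal divided by Alamar Blue viability fluorescence both relative to DMSO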
PAX8 inh HTS: PAX8 transcriptional activity inhibition; RMG-I TPO-luciferase reporter, SteadyGlo, 24 h; inhibition, % at 12.6 µM; actives 1.2% (n = 360,000);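 active = mean replicate inhibition at least 60% with every replicate also reaching 60%; inconclusive = only one of the two criteria is met; inactive = mean below 60% and not all replicates reaching 60%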;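 also: luciferase light reporting Pax8 driven TPO promoter activity; plate controls were median of neutral control wells for no effect and mitoxantrone controls for full effect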
INS-1E GSIS act: primary screen for activators of insulin secretion dependent on glucose, INS-1E cells, GLuc reporter luminescence | activation, % at 16.6 µM | actives 0.61% (n = 370,000) | AID 743287 | INS-1E GLuc reporter insulin secretion, 2-3 h;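 active = lowest replicate activation of at least 40%, so every replicate reaches that level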;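 also: 0% = median of neutral control wells and 100% = median of IBMX positive control wells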
miR122 inh: blocks miR-122 activity in Huh7 sensor cells; Huh7 miR-122 Renilla luciferase sensor, 48 h; neutral wells = 0, positive control = 100; activation (reporter increase), % at 12.5 µM; actives 0.3% (n = 340,000); AID 602342;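 active = mean replicate activation score at least 90 and every replicate individually at or above 90; inconclusive = only one of the two criteria met; inactive = neither criterion met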;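 also: higher luciferase means less miR-122 activity so hits act as miR-122 inhibitors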
HIV Env fusion: blocks HIV Env-driven cell-cell fusion. inhibition, % at 12.3 µM. actives 1.1% (n = 360,000). AID 651610. HeLa-JRFL Env/CEM21 cell fusion, luciferase;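 active = mean replicate inhibition score of at least 50 and every replicate individually at or above 50; inconclusive = only one of the two criteria met; inactive = mean below 50 and not all replicates reaching 50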;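 also: 0% = plate neutral controls and 100% = maraviroc near 300 nM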
C2C12 statin: protects C2C12 myotubes from simvastatin toxicity. rescue of ATP level, % at 7.49 µM. AID 602340. actives 0.78% (n = 330,000). ATP luminescence, 48 h; scaled: DMSO 0, geranylgeraniol control 100;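 active = mean ATP rescue above about 67%, or every replicate alone reaching that limit, limit read from the data, passing the limit was not always enough; inconclusive = no clear call, values can overlap the other calls; inactive = mean under the limit and some replicate under it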;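 also: myotubes were challenged with 10 µM simvastatin during compound exposure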
* hit, by the source's call; [ ] = another dose, or the depositor's remark. An excerpt weighted towards active compounds, which were near 3.1% of everything screened.

`C[C@@H]1CCCCO[C@H](CN(C)Cc2ccc(Cl)c(Cl)c2)[C@H](C)CN([C@@H](C)CO)C(=O)c2cc(NC(=O)Nc3ccc(C(F)(F)F)cc3)ccc2O1` gave EWS-Fli block -10, PAX8 inh HTS 90*, INS-1E GSIS act 9, miR122 inh 3[16.7 µM], HIV Env fusion 0[16.7 µM] and C2C12 statin -6.
`c1ccc(CNc2nc(N3CCOCC3)nc(N3CCOCC3)n2)cc1` gave miR122 inh 6 and C2C12 statin 19.
`CC(C)c1ccc(OCC(=O)N2CCc3ccccc3C2)cc1` gave EWS-Fli block -1, PAX8 inh HTS 4, INS-1E GSIS act 4, miR122 inh -2, HIV Env fusion 2 and C2C12 statin -8.
For Cc1cccc(NCCNc2cccc(C)c2)c1 the results were HIV Env fusion -13 and C2C12 statin 113*.
CCOC(=O)N1CCN(C(=O)C2CC(c3ccccc3OC)=NO2)CC1 (configuration not stated) was read as EWS-Fli block 2, INS-1E GSIS act 2, miR122 inh -2 and C2C12 statin 106*.
C[C@H](CO)N1C[C@H](C)[C@@H](CN(C)CC2CCCCC2)Oc2c(NC(=O)Cc3cn(C)c4ccccc34)cccc2C1=O was read as INS-1E GSIS act 8.
Cc1ccc(NC(=S)N2CCN(C(=O)C3CCCO3)CC2)c(C)c1 (configuration not stated) was read as PAX8 inh HTS -33, miR122 inh -11, HIV Env fusion 9 and C2C12 statin 100*.
COc1ccc(CN(C)C[C@H]2OCCCC[C@@H](C)Oc3ccc(NC(=O)Nc4ccc(F)cc4)cc3C(=O)N([C@H](C)CO)C[C@H]2C)cc1 was read as EWS-Fli block 67*, PAX8 inh HTS 52, INS-1E GSIS act -30, miR122 inh 2[16.7 µM], HIV Env fusion -17[16.7 µM] and C2C12 statin -211.
For O=C(C1CCCC1)N1CC(=O)N2[C@H](C1)[C@H](c1ccc(-c3cccnc3)cc1)[C@@H]2CO the results were EWS-Fli block -18 and INS-1E GSIS act 9.
`COc1ccc(CN(C)CC(O)COc2ccc(-c3ccccc3)cc2)cc1OC` (configuration not stated) gave EWS-Fli block 10, PAX8 inh HTS 5, INS-1E GSIS act -31, miR122 inh -3, HIV Env fusion 1 and C2C12 statin -50.
COC(=O)COc1ccc(-c2nccc(-c3ccc(Br)cc3)n2)cc1 was read as EWS-Fli block 18, PAX8 inh HTS 0, INS-1E GSIS act -20, HIV Env fusion 0 and C2C12 statin 28.
Screening CC(=O)Nc1ccc(-c2ccnc3c2CC(C)(C(=O)Nc2cccc(OC(F)(F)F)c2)O3)cc1 (configuration not stated) returned EWS-Fli block -1, PAX8 inh HTS 18, INS-1E GSIS act 69*, miR122 inh 1, HIV Env fusion -36 and C2C12 statin 34.
Screening CN1CCN(CCCNC(=O)c2ccc(/C=C3\Sc4ccccc4N(Cc4ccc(F)cc4)C3=O)cc2)CC1 returned EWS-Fli block 23, PAX8 inh HTS 12, INS-1E GSIS act 76*, miR122 inh -10, HIV Env fusion 8 and C2C12 statin 24.
CC(=O)c1c(O)cc2c3c1OC(C)(C)C1CCC(C)(CC31)O2 (configuration not stated) was read as EWS-Fli block -3, PAX8 inh HTS -2, INS-1E GSIS act 5, HIV Env fusion 69* and C2C12 statin -11.
`COc1ccc(CN2[C@@H](CO)[C@@H]3c4ccccc4NC[C@@H]32)cc1` gave EWS-Fli block -2, PAX8 inh HTS 20, INS-1E GSIS act 7, miR122 inh -14[16.7 µM] and C2C12 statin 15.
Screening CN(C)c1nc(SCc2ccccc2)nc(N2CCOCC2)n1 returned PAX8 inh HTS -4, miR122 inh -3, HIV Env fusion -35 and C2C12 statin 2.
`Cc1noc(C)c1S(=O)(=O)N(C)C[C@@H]1Oc2ccc(NC(=O)Cc3ccccc3)cc2CC(=O)N([C@H](C)CO)C[C@@H]1C` gave EWS-Fli block -1, PAX8 inh HTS 4, INS-1E GSIS act -31, miR122 inh 16[16.7 µM], HIV Env fusion 65*[16.7 µM] and C2C12 statin 5.
O=c1cc(/C=C/c2ccccc2)oc2ccccc12 was read as miR122 inh 40, HIV Env fusion -198 and C2C12 statin 138*.
For Cc1ccc(S(=O)(=O)Nc2ccc3c(c2)C(=O)N([C@H](C)CO)C[C@H](C)[C@@H](CN(C)C(=O)C2CCCCC2)OCCCC[C@@H](C)O3)cc1 the results were EWS-Fli block -6, PAX8 inh HTS -50, INS-1E GSIS act 8, miR122 inh 7[16.7 µM] and HIV Env fusion -110[16.7 µM].
For C=CCOc1ccc(C2NC(=S)NC(C)=C2C(=O)c2ccccc2)cc1OC (configuration not stated) the results were PAX8 inh HTS 1, INS-1E GSIS act 1 and HIV Env fusion 7.
For Cc1cc(C)c2c(c1)/C(=N/NS(=O)(=O)c1ccccc1)CCC2 the results were miR122 inh 1, HIV Env fusion -58 and C2C12 statin 136*.
Screening COc1cccc(NC(=O)N2[C@@H]3CNC[C@H]2C3c2ccc(-c3cccc(C(=O)N(C)C)c3)cc2)c1 (some centres not stated) returned EWS-Fli block 8, PAX8 inh HTS -1 and INS-1E GSIS act 2.
Screening COc1cccc(NS(=O)(=O)c2ccc3c(c2)N(C(C)=O)CCO3)c1 returned EWS-Fli block -27, PAX8 inh HTS -5, INS-1E GSIS act 4, miR122 inh 195*, HIV Env fusion -2 and C2C12 statin 12.
Screening C[C@@H]1CN([C@@H](C)CO)S(=O)(=O)c2ccc(C#CC3CCCC3)cc2O[C@H]1CN(C)C(=O)Cc1ccccc1 returned EWS-Fli block -12, PAX8 inh HTS 57, INS-1E GSIS act -42, miR122 inh 108*[16.7 µM], HIV Env fusion 25[16.7 µM] and C2C12 statin -29.
`CCSc1nc2ccc(OC)cc2cc1C#N` gave miR122 inh 0, HIV Env fusion -317 and C2C12 statin 8.
CC(=O)c1ccc(OCC(O)COc2ccc(C(C)=O)cc2)cc1 was read as INS-1E GSIS act -5, miR122 inh 5, HIV Env fusion -65 and C2C12 statin -3.
Screening CC(C)NC(=O)N(C)C[C@H]1Oc2cc(C#CC(C)(C)O)ccc2S(=O)(=O)N([C@H](C)CO)C[C@@H]1C returned EWS-Fli block -3, INS-1E GSIS act 19, miR122 inh -1[16.7 µM], HIV Env fusion -32[16.7 µM] and C2C12 statin 3.
